# Assay outcomes (PubChem)
# Shown are actives, neighbours in structure and some others; about 12% of the full set was active somewhere.
# PI5P4K alpha inh = PI5P4K alpha (human) kinase inhibition. P48426. PI5P4Kalpha enzyme, ADP-Glo luminescence, 60 min; hits give low values. max response, %. 330,000 compounds, 1.2% hits; active = max response of -50% or lower; inconclusive = between -30% and -50%; inactive = -30% or higher; note: value at the top dose of about 77 µM; % is set by controls: 0 for no effect and ±100 for the full control effect
# Target sequence (P48426 whole entry, looked up): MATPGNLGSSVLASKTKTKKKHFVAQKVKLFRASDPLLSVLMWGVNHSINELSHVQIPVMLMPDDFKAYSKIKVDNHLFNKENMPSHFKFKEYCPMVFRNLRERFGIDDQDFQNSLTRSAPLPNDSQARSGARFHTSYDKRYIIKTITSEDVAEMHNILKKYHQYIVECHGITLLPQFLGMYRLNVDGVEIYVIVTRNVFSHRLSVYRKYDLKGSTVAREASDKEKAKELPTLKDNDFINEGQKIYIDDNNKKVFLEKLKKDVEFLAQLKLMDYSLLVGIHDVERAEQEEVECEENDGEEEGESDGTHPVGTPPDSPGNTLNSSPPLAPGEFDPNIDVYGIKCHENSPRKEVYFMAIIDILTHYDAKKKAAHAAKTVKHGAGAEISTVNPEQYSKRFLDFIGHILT
#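 Single end-point luminescence (ADP-Glo) quantified ADP from PI5P4Kalpha turnover; ATP 5 microM final, 1 h at RT, 0.1% CHAPS and 0.28 mM EGTA in HEPES pH 7.4.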
# JMJD2A Tudor = blocks the human JMJD2A Tudor domain. AlphaScreen JMJD2A-Tudor / H3K4me3 peptide binding. Potency, µM (highest dose often 114 µM), inactives show at the highest dose activity change, negative = inhibition, most hits filed as inhibitors. 390,000 compounds, 4.4% hits; note: potency is the fitted concentration of half-maximal effect; % is set by controls: 0 for no effect and ±100 for the full control effect; nearly all actives have a fitted effect of over 50% in size
# HP1b binding inh = blocks HP1-beta chromodomain binding to methylated histone tails; Potency, µM (series often up to 114 µM), for the others: at the highest dose activity change, negative = inhibition, hits mostly inhibitors; 390,000 compounds, 0.56% hits; P83916; AID 540317; AlphaScreen HP1-beta / biotin-H3K9me3 peptide binding; note: potency is the fitted concentration of half-maximal effect; nearly all actives have a fitted effect of over 70% in size
#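 Compound inhibition of the preformed complex between 50 nM HP1-beta and 50 nM biotinylated H3K9me3 peptide was read by AlphaScreen. Buffer was PBS pH 7.4 with 0.01% Tween-20. Incubations ran 30 min at room temperature, with 10 ug/mL donor/acceptor beads.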
# PLK1 PBD inh = blocks phosphopeptide binding to human PLK1 polo-box domain | P53350 | Potency, µM, for the others: max response, negative = inhibition, usual class: inhibitors | 360,000 compounds, 2.8% hits | AID 720504 | Plk1 PBD binding of FITC phosphopeptide, fluorescence polarization; note: potency is the fitted concentration of half-maximal effect; series mostly up to about 57 µM; % is set by controls: 0 for no effect and ±100 for the full control effect; nearly all actives have a fitted effect of over 65% in size
# BAZ2B inh = inhibitors of human BAZ2B bromodomain; 360,000 compounds, 4.4% hits; AlphaScreen BAZ2B-H3K14Ac peptide displacement; Potency, µM (doses to about 114 µM), without a hit: at the top dose activity change, negative = inhibition, hits mostly inhibitors; Q9UIF8; note: potency is the fitted concentration of half-maximal effect; % is set by controls: 0 for no effect and ±100 for the full control effect; nearly all actives have a fitted effect of over 60% in size
#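 AlphaScreen luminescence quantifies BAZ2B engagement of H3K14Ac peptide; the protein and biotinylated peptide are both at 50 nM final, buffer PBS pH 7.4 with 0.01% Tween-20, all steps at room temperature.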
# G9a block = blocks human histone lysine methyltransferase G9a; Potency, µM (top dose mostly 102 µM), without a hit: at the highest dose activity, negative = inhibition, usual class: inhibitors; 350,000 compounds, 8.8% hits; G9a H3K9 monomethylation, AlphaScreen, 2 h; Q96KQ7; note: potency is the fitted concentration of half-maximal effect; % is set by controls: 0 for no effect and ±100 for the full control effect; nearly all actives have a fitted effect of over 75% in size
# Target sequence (Q96KQ7 913-1193 limits assumed): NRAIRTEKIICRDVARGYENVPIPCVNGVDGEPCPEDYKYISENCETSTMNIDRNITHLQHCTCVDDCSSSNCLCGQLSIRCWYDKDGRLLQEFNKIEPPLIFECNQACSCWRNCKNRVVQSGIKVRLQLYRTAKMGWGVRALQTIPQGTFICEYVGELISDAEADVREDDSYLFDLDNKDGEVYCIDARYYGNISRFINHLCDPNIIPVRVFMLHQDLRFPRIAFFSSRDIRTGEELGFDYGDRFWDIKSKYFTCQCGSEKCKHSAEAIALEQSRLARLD
#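 AlphaScreen detection with an anti-monomethyl H3K9 antibody quantified product after a 2 h room-temperature reaction containing 500 nM biotinylated H3K9 peptide, 20 µM SAM and 20 nM enzyme, which had been preincubated 15 min with compound.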
# An asterisk follows results filed as active; ? = inconclusive; . = not tested or not shown; [ ] = dose if it differs, or a comment. Unless noted, calls come from the whole dose curve; as a rule, active = well fitted curve in the direction sought with a large enough effect; inconclusive = small, poorly fitted or top-dose-only effect, or another doubt; inactive = no such curve, though single readings can be large; an effect the other way counts as inactive or inconclusive.
SMILES,PI5P4K alpha inh,JMJD2A Tudor,HP1b binding inh,PLK1 PBD inh,BAZ2B inh,G9a block
Cc1ccc(S(=O)(=O)Nc2nc3n(n2)C(c2ccc(Cl)cc2)C=C(c2ccccc2)N3)cc1 (configuration not stated),.,-5%,38%,.,-30%,-36%[59 µM]
CCN1CCN(C(=O)CCCCCn2c(=O)[nH]c3cc(C(=O)OC)ccc3c2=O)CC1,.,-18%,13%,-8%,4%,?
CCSc1ccccc1C(=O)Nc1cc(OC)c(OC)c(OC)c1,?,-33%,10%,-15%,-13%,3.5µM*
COc1ccc(Cl)cc1NC(=O)c1cccc([N+](=O)[O-])c1O,-25,?,-4%,-10%,.,.
CCCc1nnc(NC(=O)CS(=O)(=O)c2ccccc2)s1,-6,?,?,-29%,-2%,?
Cn1nc(-c2ccc(N3CCCCC3)c(NC(=O)c3ccco3)c2)c2ccccc2c1=O,-2,-27%,-12%,-5%,?,40µM*
O=C(O)CSc1ncnc2sc(-c3ccccc3)cc12,-78*,-8%,20%,-12%,-5%,-8%
CN(C)c1ccc(C2/C(=C(/O)c3ccc(Br)cc3)C(=O)C(=O)N2C)cc1 (configuration not stated),-5,?,8%,-8%,-3%,40µM*
CCOC(=O)CCc1c(C)nc(SCCN2CCCC2)c(C#N)c1C,1,-9%[57.1 µM],51%,-26%,-18%,40µM*
Oc1ccc(/C=N/n2c(COc3ccccc3)n[nH]c2=S)c(O)c1,?,-22%,-13%,?,-13%,1.8µM*
Cc1ccc(-c2c3c(=O)n(C)c(=O)n(C)c3cn2Cc2cccnc2)cc1,3,-20%,47%,-30%,11%,7.9µM*
Cc1ccc(C2C(C(=O)c3ccco3)=C(O)C(=O)N2c2nnc(C)s2)cc1 (configuration not stated),.,79µM*,17%,-4%,-33%,.
COc1ccccc1C(=O)NC(CCSC)C(=O)OCC(=O)NC(=O)NCc1ccco1 (configuration not stated),-16,?,-12%,-13%,50µM*,-9%[59 µM]
NNC(=O)c1sc2cc(C(F)(F)F)cnc2c1-c1ccccn1,2,-9%[11.4 µM],32%,-3%,?,5.6µM*
NS(=O)(=O)c1ccc(CCNC(=O)c2cc([N+](=O)[O-])ccc2N2CCOCC2)cc1,5,-9%,25%,-5%,-6%,-10%[12.7 µM]
CCn1nnc(NC(=O)c2ccco2)n1,1,7%,22%,5%,4%,15%
CCOC(=O)c1c(C)[nH]c(C(=O)OCC(=O)c2ccccc2)c1C,-1,-23%,14%,4%,-27%,9%[12.7 µM]
O=C(NCc1ccccc1Cl)c1cccc(C(F)(F)F)c1,0,17%,41%,-7%,20%,45µM*
CCOc1ccc(-n2nnnc2SCC(=O)NC2CCCC2)cc1,4,-7%,13%,-3%,-2%,1%
CN(C)CCn1c(=N)n(CC(O)c2ccc(Cl)c(Cl)c2)c2ccccc21 (configuration not stated),3,-15%,14%,-13%,-8%,45µM*
COc1ccccc1COCC(O)CNCC1(N2CCCCC2)CCCCC1 (configuration not stated),0,1.8µM*,?,-5%,?,4.5µM*
CC(C)c1ccc(NC2CCCN(C(=O)c3ccoc3)C2)cc1 (configuration not stated),2,?,-10%,-6%,?,45µM*
COc1ccc(N2C(=O)CC(Sc3nnc(-c4ccccc4F)n3C)C2=O)cc1 (configuration not stated),0,-22%,-13%,24µM*,-9%,11µM*
S=c1[nH]nc(-c2ccccc2Br)n1Cc1ccccc1,-4,-74%,-11%,-6%,-3%,.
COc1cc(-c2coc3c(C(=O)NCc4ccccc4)cccc23)ccc1O,1,.,.,-7%,.,.
SMILES,PI5P4K alpha inh,JMJD2A Tudor,HP1b binding inh,PLK1 PBD inh,BAZ2B inh,G9a block
Cc1cc(C(=O)NC2CCCc3c2cnn3-c2cccc(C)c2C)n(C)n1 (configuration not stated),5,-1%,34%,5%,-19%,19%
Cc1ccc(N=Cc2c(O)ccc3ccccc23)cc1F,-4,56µM*,0%,-14%,7%,1.3µM*
CC(C)CN1CC2(CCN(C(=O)c3cccc(F)c3)CC2)C1,.,.,.,.,.,7%[12.7 µM]
CSc1ccccc1NC(=O)CN(C)CC(=O)Nc1ccc(N2CCOCC2)cc1,-1,-2%,40%,-5%,-21%,23%[59 µM]
O=[N+]([O-])c1ccc(O)c2ncccc12,-1,22µM*,-4%,-13%,3.5µM*,?
CCCCCCn1cc(C(=O)O)c(=O)c2ccccc21,2,?,27%,-1%,-35%,45µM*
COc1ccc(NC(=O)c2ccc(C(=O)Nc3ccc(OC)cc3OC)cc2)c(OC)c1,-1,-16%,-10%,-6%,-38%,43%[59 µM]
CC(C)C(=O)Nc1nnc(Cc2c[nH]c3ccccc23)s1,-3,-14%,23%,-9%,-16%,15%
CCOc1ccc(/C=C2\SC(=S)N(CCC(=O)Nc3cccc(C(=O)O)c3)C2=O)cc1,0,35µM*,?,?,50µM*,79µM*
CC1CN(c2ccc(Oc3ccccc3)cc2)c2nc3c(c(=O)[nH]c(=O)n3C)n2C1 (configuration not stated),-18,-14%[11.4 µM],-14%,27µM*,.,18%[59 µM]
Cn1c(/N=C(\N)c2ccccc2)nc2ccccc21,10,.,.,-4%,.,.
Cc1ccc(-n2nc3c(c2NC(=O)C(C)(C)C)CSC3)c(C)c1,.,-12%,?,-4%,-6%,40µM*
CCC[C@H]1CN(c2ccccc2)C(=O)[C@@H]1CC(=O)NC,-5,.,.,3%,.,.
CCCOc1c(Cl)cc(C(=O)N(Cc2cccc(OC)c2)C2CCS(=O)(=O)C2)cc1Cl (configuration not stated),.,-17%,42%,.,-10%,2%[59 µM]
COc1ccc(-c2cc3c(=O)n(CC(=O)Nc4ccc(Br)c(C)c4)ccn3n2)cc1OC,.,-4%,35%,.,0%,21%[59 µM]
C#CCOCCOCCOCCNc1nc(N2CCN(C(=O)Cn3cc(CCCCN)nn3)CC2)nc(N2CCN(C(=O)Cn3cc(CC(C)O)nn3)CC2)n1 (configuration not stated),2,-11%,85%,-6%,?,50µM*
CC(C)N(CCNCC(O)COc1ccc(C(C)(C)c2ccccc2)cc1)C(C)C (configuration not stated),21,5.6µM*,-14%,-1%,50µM*,20µM*
Cc1cc(NC(=O)COC(=O)CC2CCCC2)c([N+](=O)[O-])cc1C,-10,?,-12%,-16%,-2%,61%
Cc1cccc(Nc2nnc(SCC(=O)NCC3CCCO3)s2)c1C (configuration not stated),8,-10%,34%,1%,.,.
CCOC(=O)C1CCCN(C(=S)Nc2ccc(Nc3ccccc3)cc2)C1 (configuration not stated),-9,56µM*,?,21µM*,35µM*,25µM*
